# Laboratory results from PMC13494018.
# Values without a mark were called inactive. The rule behind the calls is not given here.
# B1: d1r8_design_ppi_587_dldesign_0_cycle0_af2pred (protein)
# chain: SEYRREAEELRERVERIEKRMREAKTAEEAREVLREAQRVAAEAARLAVQAAADGADQEVLDEINEVLSRALEVAREASRKARELE
# B2: d1r8_design_ppi_467_dldesign_0_cycle1_af2pred (protein)
# chain: AEAEAAVASLVEFVKAILDAAATQDPRLAPAAEEALALMEAGDFDEAARLFLAAGAAAGPAAAALARAAANAMRLAAEAAAAI
# B3: d1r8_design_ppi_590_dldesign_0_cycle1_af2pred (protein)
# chain: LEEVKKKLKELAELAKSAGKWNPETGKQVVKSLLRVAESEAKRLAGDPEAAEKVKKYGEELAKEAEKEIKEVAAA
# B4: d1r8_design_ppi_811_dldesign_0_cycle1_af2pred (protein)
# chain: AEEEEAERAREEAKESLLAARDTAVGILTAAGLTDKAKEVEKYAEEALKEAEKLTPEEAAKLYGEAANRILTDTIAAASAAVA
# B5: d1r8_design_ppi_667_dldesign_0_cycle0_af2pred (protein)
# chain: SAAAAAALAAARATAVAALTAGTGLAPEEAAALAAAMTDDQIFAIANLNAANPAAGQALAANLAAQVRRELA
# B6: d1r8_design_ppi_832_dldesign_0_cycle0_af2pred (protein)
# chain: AAEAAALKAQIEAAIAQMREETRRAAERDVEEGGRVASAATQQITKLVSQLAKVDPAAGAEAMALLTEAMREVQAYLDAERAARA
# B7: d1r8_design_ppi_588_dldesign_0_cycle1_af2pred (protein)
# chain: AAEDKALAAAMAAEAEKVIAEAAKQTPAEANKLAATFAEKAFALAKEHPGAAAALNAAAFKVLTGAMKAIQAQSA
# B8: d1r8_design_ppi_443_dldesign_0_cycle1_af2pred (protein)
# chain: SPAAALLARTAAAIAAQTVREVGPARAAELQALADAATAAAEAGDFTTAGELLEELLRLAAEARAEKAAAERAAAA
# B9: d1r8_design_ppi_401_dldesign_0_cycle1_af2pred (protein)
# chain: MEKVEKAKKGLEQATELAKAMVPEKAEEFEKIRKEGVEEAKKAAGDPEKAAEILAKARNEILRNGIKAAMAAAKAAA
# B10: d1r8_design_ppi_321_dldesign_0_cycle0_af2pred (protein)
# chain: SAEENKKRLIAAAEAAFKNFSAEAERLEAEGKKEEAAKVYEQLAELLEQMRESAKATAGEEGAKEIEKLLEEAKKKLEEVK
# B11: d1r8_design_ppi_824_dldesign_0_cycle1_af2pred (protein)
# chain: AEAERRRAEVLALFDEAVAAGSPELARAAAERAAELNPERAEDIRQQGEIAAALMPFSPRAARALMRTVAA
# B12: d1r8_design_ppi_616_dldesign_0_cycle1_af2pred (protein)
# chain: DAAREAALKEAKEEFEKAEKEAEEAIKAAKDDPEAQKKLKELRESAKAALENAEKTKADVTTYKGVKALARMLLQTAEGVKKAAEA
# B13: d1r8_design_ppi_661_dldesign_0_cycle1_af2pred (protein)
# chain: DVVAEARELAARAEEAAERARADPAASQEVVDLFRQAAGYARNALLLAEGTPESQAQAARLLERARRLFEEAERRFRADVAAAA
# B14: d1r8_design_ppi_373_dldesign_0_cycle1_af2pred (protein)
# chain: SEELIKNLLLAASKALAGVESAPEAIKAAEEAAKDPRLKEDAEKAKKLIKAAIKATPEEAAKLLKKAAKLLNDALRKYTS
# B15: d1r8_design_ppi_373_dldesign_0_cycle0_af2pred (protein)
# chain: DQETTGNLVLAAAKANAGVEEADKAIEAAEKAAKDPKLKEKAEEAKKLIEEAKKATPEEAKKLLKEAAKLVNEALRAYSA
# B16: d1r8_design_ppi_811_dldesign_0_cycle0_af2pred (protein)
# chain: AQEAADQAAFEAAKAGLEKATEAAVGMLEALGEEEAAKEVREFAEKAKKEAEKLTPKEGAELYGKAANEILRRTSQVAAQAVA
# B17: d1r8_design_ppi_566_dldesign_0_cycle1_af2pred (protein)
# chain: MTPEEAREMGERIREAAKRSVEEAVKAIEEAKEKLSPELKPLADRAIELAKRSPEAGANLATTALHIEALS
# B18: d1r8_design_ppi_364_dldesign_0_cycle1_af2pred (protein)
# chain: ALEEAAREARELADETLAAAKAGTINLEELAARFNEAGRLIREVEALGELAEEVGRYVSRKFNEALTALL
# B19: d1r8_design_ppi_791_dldesign_0_cycle0_af2pred (protein)
# chain: SENEKKLEEVKKKLEEAKKAAEEDPKAGAALAIETIELAKKAAEEAKKNGDEKTAEEANKLAHEAMKLAAKALAKAAA
# B20: d1r8_design_ppi_744_dldesign_0_cycle1_af2pred (protein)
# chain: STAEKAVKLVEETAKKGIAEAKADPAKVPAAAKELAKKGKEAAKLIGSTGLAVGIGNLAKTAIAFPEQAPDYFASAAALAKEVAE
# B21: d1r8_design_ppi_647_dldesign_0_cycle0_af2pred (protein)
# chain: KEELVKQAESLEKFAKLAAEGASPEAKPLFEKAAEKFRKAAEAAKENPEEGEKLMAEGRKLLAEGMRLEIQLR
# B22: d1r8_design_ppi_742_dldesign_0_cycle1_af2pred (protein)
# chain: AAAAAAKAAAAAAAQAALRSLRDLAARAKAAEAAGDPEAAAKYRAAAEQWADIAIASAKQAGTEATVAAEAAALLAA
# B23: d1r8_design_ppi_735_dldesign_0_cycle1_af2pred (protein)
# chain: SEAAEKALKAVEAAIEVVETGTPEEALAATKAAAEVAKKAAEAAGNLGAQIKATADAAVKATAADKAAGLAKLRTLATLLRAYAEA
# B24: d1r8_design_ppi_356_dldesign_0_cycle1_af2pred (protein)
# chain: VLEAVSAALSLAEEAAELDPRAGHALLTYANAVWNPATLEKGRKTAREKAKEFKKRAEEEDGERARKAAELLEKAIEEAEKLLKEA
# B25: d1r8_design_ppi_454_dldesign_0_cycle1_af2pred (protein)
# chain: AAEAQARAEKAEKLMREAVELVKADPTPEAVKEAEKLIAEAAKLATGSAEKHAAANAARALRTRGPEAAEVQAKLFVEMIKT
# B26: d1r8_design_ppi_314_dldesign_0_cycle1_af2pred (protein)
# chain: ALEEAKKAAEEAKAAAAEARAYFDAAGLTGAGNGFYNNTKKRAEELLKEAEEGSEEEAKKARKELERLKETAEKMLEVAKGVYAAAQA
# B27: d1r8_design_ppi_534_dldesign_0_cycle1_af2pred (protein)
# chain: AAALAAEAAALAQEALANIAEADALAKKADPEIGKIYEEAARHFMRGVSLAQRGDLERAKKEIEEGKKLFEKAKELEKKKKEKE
# B28: d1r8_design_ppi_723_dldesign_0_cycle1_af2pred (protein)
# chain: EEAQKKIKELGEKAAELAKKNVEEGAEALKEAAKLAAKAQPASAEQILKHGEAVAERAKTLSPEEAATLVRNAGKVFAQL
# B29: d1r8_design_ppi_679_dldesign_0_cycle0_af2pred (protein)
# chain: AEAQKLLEKAKKLAEEAKKIAKESGDEEAKRIAEGAKKMAELAKAALAAGDSAAAMQAYLAGVKTLYEAAKEEAKRKA
# B30: d1r8_design_ppi_364_dldesign_0_cycle0_af2pred (protein)
# chain: DLERAAEEAERLAEETLARAAAGEITLEELAEAHRRIGELIERVAASGELAERVARRASRLMNQALTALA
# B31: d1r8_design_ppi_616_dldesign_0_cycle0_af2pred (protein)
# chain: DAERQAALEEAKKEAERAKKAAEEAIKAAAKDPEAQKKLEEARENLEAALKWAEETNGDVTTWKGVTALARMVLQAAEGIKKKAEA
# B32: d1r8_design_ppi_296_dldesign_0_cycle1_af2pred (protein)
# chain: SAAAKAAAEAAKQRVDGLAQMAIASPALLPHMEAMAKRAAAAVAALDPALGAEVEKYAKEQMAKAKAAVAAAAAAA
# B33: d1r8_design_ppi_543_dldesign_0_cycle0_af2pred (protein)
# chain: AAAQTAHAQAVLDTLIALALRKAAEDPAAARAALESAKLVAEGVKATGDAATGAAAQAKVDAAGAEVAAAAA
# B34: d1r8_design_ppi_780_dldesign_0_cycle1_af2pred (protein)
# chain: AAATLAALTAAFGRLVELGAEAIRANPALAPEVNKLLGTASKAAIAGIRDPSLAEAALKTIEAQLKKVEELLKKAK
# B35: d1r8_design_ppi_790_dldesign_0_cycle0_af2pred (protein)
# chain: AAAAAQAATATAIRSRGTNRMLTRILALPASASEAELRAIVEEEAERARAEMLAAGVSPELAEAAVEHILRIGEQAIAAR
# B36: d1r8_design_ppi_393_dldesign_0_cycle1_af2pred (protein)
# chain: EREELAERLEKAARLLEEGAASDSPGLLAARAWAAANVAPPEWAARLREVSRAALANVEEGRKLAKELAEELRKEAERLRKEL
# B37: d1r8_design_ppi_716_dldesign_0_cycle1_af2pred (protein)
# chain: AVEAALAEARAVLERAKEAAKRLKEVGTPEEQKLAEELVALGETALKQAEADGTLATARGALAAARLALQGLEGLLERALARRAAAA
# B38: d1r8_design_ppi_443_dldesign_0_cycle0_af2pred (protein)
# chain: SAAAALLARTAAAIVAQTRALVGDAKAAEAQALADAAVAAAKAGDYAKAGALLTELLKLAAEARREKAAAEAAAAA
# Biological target: CD276, Q5ZPR3
# Sequence (Q5ZPR3 whole entry): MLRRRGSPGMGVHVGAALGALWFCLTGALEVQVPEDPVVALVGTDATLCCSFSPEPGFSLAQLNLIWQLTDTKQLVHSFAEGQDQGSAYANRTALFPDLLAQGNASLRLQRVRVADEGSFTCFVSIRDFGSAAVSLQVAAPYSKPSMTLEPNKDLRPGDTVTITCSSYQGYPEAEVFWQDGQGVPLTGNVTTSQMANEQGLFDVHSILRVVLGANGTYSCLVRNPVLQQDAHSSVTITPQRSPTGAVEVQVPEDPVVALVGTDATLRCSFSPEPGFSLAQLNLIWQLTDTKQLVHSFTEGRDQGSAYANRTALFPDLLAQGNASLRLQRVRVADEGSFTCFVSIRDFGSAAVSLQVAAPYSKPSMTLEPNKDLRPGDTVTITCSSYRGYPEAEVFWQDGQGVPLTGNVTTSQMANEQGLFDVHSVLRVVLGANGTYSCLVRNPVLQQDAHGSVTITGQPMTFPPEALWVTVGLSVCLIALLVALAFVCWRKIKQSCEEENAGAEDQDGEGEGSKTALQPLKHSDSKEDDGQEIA
row,Binder,binding in a display sort
1,B1,not found
2,B2,not found
3,B3,not found
4,B4,not found
5,B5,not found
6,B6,not found
7,B7,not found
8,B8,not found
9,B9,binds (active)
10,B10,not found
11,B11,not found
12,B12,not found
13,B13,not found
14,B14,not found
15,B15,not found
16,B16,not found
17,B17,not found
18,B18,not found
19,B19,not found

row,Binder,binding in a display sort
1,B20,not found
2,B21,not found
3,B22,not found
4,B23,not found
5,B24,not found
6,B25,not found
7,B26,not found
8,B27,not found
9,B28,not found
10,B29,not found
11,B30,not found
12,B31,not found
13,B32,not found
14,B33,not found
15,B34,not found
16,B35,not found
17,B36,not found
18,B37,not found
19,B38,not found
